# Results reported in PubChem BioAssay.
# Activity calls are given as the source filed them. No rule for the calls is given here.
# Key:
# [1] = test system: Botulinum neurotoxin type F light chain protease (Clostridium botulinum); assay: Botulinum neurotoxin type F light chain protease inhibition, multiplex microsphere flow cytometry, validation set (AID 588459); details: multiplex microsphere protease substrate cleavage assay, at 10 µM, stronger effect = higher value
# [2] = molecular target: Botulinum neurotoxin type A (Clostridium botulinum) (UniProt P0DPI0); assay: BoNT/A light chain protease inhibitors, biochemical, multiplex microsphere flow cytometry, validation set (AID 588460); details: at 10 µM, stronger effect = higher value
# [3] = molecular target: Lethal factor (Bacillus anthracis) (UniProt P15917); assay: Lethal factor protease inhibitors, Bacillus anthracis, multiplex microsphere cleavage assay, validation set (AID 588461); details: flow cytometry, at 10 µM, stronger effect = higher value
# Lethal factor (Bacillus anthracis), sequence (P15917 whole entry, looked up): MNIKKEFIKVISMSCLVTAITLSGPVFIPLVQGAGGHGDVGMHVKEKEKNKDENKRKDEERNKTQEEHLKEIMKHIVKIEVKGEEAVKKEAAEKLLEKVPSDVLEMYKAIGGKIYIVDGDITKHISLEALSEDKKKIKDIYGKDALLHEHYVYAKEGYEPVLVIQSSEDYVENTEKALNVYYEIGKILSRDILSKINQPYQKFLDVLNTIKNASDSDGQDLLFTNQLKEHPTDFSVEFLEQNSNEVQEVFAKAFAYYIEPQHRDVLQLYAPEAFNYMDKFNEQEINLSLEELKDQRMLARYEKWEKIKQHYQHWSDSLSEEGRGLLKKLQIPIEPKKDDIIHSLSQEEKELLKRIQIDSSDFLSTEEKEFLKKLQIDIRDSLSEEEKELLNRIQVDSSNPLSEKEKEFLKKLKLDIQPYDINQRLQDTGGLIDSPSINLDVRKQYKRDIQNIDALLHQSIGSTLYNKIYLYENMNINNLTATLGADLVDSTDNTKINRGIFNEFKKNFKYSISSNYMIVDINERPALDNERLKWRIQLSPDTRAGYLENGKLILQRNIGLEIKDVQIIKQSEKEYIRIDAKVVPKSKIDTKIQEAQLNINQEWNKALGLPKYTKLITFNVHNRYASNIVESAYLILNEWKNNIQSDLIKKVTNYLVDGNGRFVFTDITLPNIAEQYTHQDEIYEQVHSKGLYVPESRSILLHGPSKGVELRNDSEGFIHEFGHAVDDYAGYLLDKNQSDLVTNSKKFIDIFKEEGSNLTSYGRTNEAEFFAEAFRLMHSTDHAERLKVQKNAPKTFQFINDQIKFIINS
# Botulinum neurotoxin type A (Clostridium botulinum), sequence (P0DPI0 whole entry, looked up): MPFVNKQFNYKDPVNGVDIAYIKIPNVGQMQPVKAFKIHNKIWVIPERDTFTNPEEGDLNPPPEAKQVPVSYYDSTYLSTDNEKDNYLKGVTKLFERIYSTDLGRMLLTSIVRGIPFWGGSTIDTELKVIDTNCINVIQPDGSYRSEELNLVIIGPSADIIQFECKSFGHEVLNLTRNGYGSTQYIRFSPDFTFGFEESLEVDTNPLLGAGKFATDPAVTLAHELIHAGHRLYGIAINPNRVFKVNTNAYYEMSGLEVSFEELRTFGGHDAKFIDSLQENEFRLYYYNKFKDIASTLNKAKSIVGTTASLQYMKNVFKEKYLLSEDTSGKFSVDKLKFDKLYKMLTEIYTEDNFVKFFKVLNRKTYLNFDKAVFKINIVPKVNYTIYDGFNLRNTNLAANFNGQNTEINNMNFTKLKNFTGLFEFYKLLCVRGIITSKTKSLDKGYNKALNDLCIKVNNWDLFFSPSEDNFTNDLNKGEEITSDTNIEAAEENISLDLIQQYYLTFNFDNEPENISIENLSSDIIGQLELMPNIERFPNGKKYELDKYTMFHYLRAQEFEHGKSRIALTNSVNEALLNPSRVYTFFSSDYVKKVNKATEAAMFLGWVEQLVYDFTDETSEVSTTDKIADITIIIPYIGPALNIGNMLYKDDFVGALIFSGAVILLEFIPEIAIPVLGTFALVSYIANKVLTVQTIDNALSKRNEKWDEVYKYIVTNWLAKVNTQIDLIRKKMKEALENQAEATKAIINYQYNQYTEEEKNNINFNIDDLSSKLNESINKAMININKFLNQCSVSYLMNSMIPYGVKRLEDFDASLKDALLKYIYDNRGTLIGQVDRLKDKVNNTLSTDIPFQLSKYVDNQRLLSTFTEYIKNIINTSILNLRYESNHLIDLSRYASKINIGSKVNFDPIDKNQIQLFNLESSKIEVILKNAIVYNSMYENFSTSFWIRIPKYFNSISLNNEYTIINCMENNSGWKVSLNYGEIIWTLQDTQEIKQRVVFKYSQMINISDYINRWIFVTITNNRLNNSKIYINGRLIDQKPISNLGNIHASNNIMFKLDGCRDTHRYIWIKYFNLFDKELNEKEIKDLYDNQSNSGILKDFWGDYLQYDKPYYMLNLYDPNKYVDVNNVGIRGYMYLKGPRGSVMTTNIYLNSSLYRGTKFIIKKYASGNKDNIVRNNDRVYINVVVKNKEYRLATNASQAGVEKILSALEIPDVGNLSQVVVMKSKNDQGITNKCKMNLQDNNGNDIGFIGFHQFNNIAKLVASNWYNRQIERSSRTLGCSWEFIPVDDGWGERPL
Compound,inhibition [1],inhibition [2],inhibition [3]
COc1ccc(-c2[nH]ncc2C=O)cc1OC,-3.5% (inactive),-0.8% (inactive),-2.5% (inactive)
Cc1cc(C)cc(Nc2nc3c([nH]2)c(=O)n(C)c(=O)n3C)c1,-0.8% (inactive),0.5% (inactive),4.9% (inactive)
COc1ccc(NC(=O)Nc2ccc(C(C)C)cc2)cc1,2.7% (inactive),1.5% (inactive),5.7% (inactive)
Clc1ccc2c(c1)C(N1CCNCC1)=Nc1ccccc1O2,3.1% (inactive),2.2% (inactive),-6.2% (inactive)
COc1cc2c(cc1OC)C(Cc1ccc(O)cc1)N(C)CC2 (configuration not stated),2.2% (inactive),0% (inactive),-0.9% (inactive)
CCOCC(=O)Nc1ccccc1C(=O)N1CCOCC1,32.5% (active),14.3% (inactive),6.3% (inactive)
CCCc1c(OCCCCc2nn[nH]n2)ccc(C(C)=O)c1O,-1.3% (inactive),-4% (inactive),-10.3% (inactive)
O=C(O)c1ccc(C(=O)C(=O)c2ccccc2)cc1,1.6% (inactive),1.8% (inactive),-6.8% (inactive)
Cc1ncoc1C(=O)N1CCCC(C(=O)c2ccc(-c3ccccc3)c(F)c2)C1 (configuration not stated),-2.3% (inactive),-0.1% (inactive),-5.3% (inactive)
CCOc1cc(C)cc2oc(=O)cc(-c3ccccc3)c12,-2.2% (inactive),-0.6% (inactive),-4.4% (inactive)
CC(=O)N(CCC1(C(C)C)CCOC(C)(C)C1)Cc1ccco1 (configuration not stated),-2% (inactive),-1.4% (inactive),0.2% (inactive)
O=[N+]([O-])c1cccc2cn[nH]c12,6.9% (inactive),3% (inactive),6.3% (inactive)
COc1ccc(C(=O)Nc2ccccc2C(=O)NCCCn2ccnc2)cc1,-3.6% (inactive),-1.8% (inactive),-3.7% (inactive)
CCn1cc(CN2N=C(C)CC2c2ccccc2)c(C)n1 (configuration not stated),-0.5% (inactive),0% (inactive),-2.2% (inactive)
COc1ccccc1-c1ccc(/C=C2/C=C(CC(C)C)OC2=O)o1,4.8% (inactive),1.7% (inactive),7.1% (inactive)
CCN1CCN(C(=S)c2ccc(OC)cc2)CC1,2.2% (inactive),-0.9% (inactive),11.9% (inactive)
COc1cccc(C2CCCN2Cc2nc(CCC(C)C)no2)c1 (configuration not stated),-2.5% (inactive),-0.8% (inactive),-7.6% (inactive)
CCOC(=O)C(NC(=O)CCC(=O)Nc1ccc(S(N)(=O)=O)cc1)C(O)c1ccccc1 (configuration not stated),-0.5% (inactive),-1% (inactive),5.9% (inactive)
C[N+](C)(C)CCCC(=O)c1ccc2c(c1)OCO2,-4% (inactive),-1.8% (inactive),-6% (inactive)
Fc1ccc(-n2cc(CNCCc3ccccn3)c(-c3ccccc3Cl)n2)cc1,-1.9% (inactive),1.1% (inactive),6.5% (inactive)
Cc1cc(=O)oc(C)c1C(=O)NCCC(C)C,-1.3% (inactive),-0.2% (inactive),4% (inactive)
CC(C)Oc1ccc(C(CC(=O)O)c2ccc(F)cc2)cc1 (configuration not stated),5.2% (inactive),2% (inactive),0.9% (inactive)
CN(C)CCN(Cc1ccc(Cl)cc1)c1ccccn1,-0.9% (inactive),0.1% (inactive),-1.2% (inactive)
C[C@]12CCC(=O)C=C1CC[C@@H]1[C@@H]2CC[C@@]2(C)[C@H]1CC[C@]2(O)C(=O)CO,1.3% (inactive),-1.2% (inactive),-1.7% (inactive)
Cc1ccc(SCC(=O)Nc2nccs2)cc1,-4.8% (inactive),-0.5% (inactive),-5.6% (inactive)
CC(=O)OCC(=O)[C@@]1(O)CC[C@H]2[C@@H]3CCC4=CC(=O)C=C[C@]4(C)[C@H]3[C@@H](O)C[C@@]21C,-5.9% (inactive),-1.8% (inactive),-2.4% (inactive)
Fc1cc(F)cc(NC(=S)NCCCN2CCOCC2)c1,0.9% (inactive),-0.7% (inactive),-2.9% (inactive)
CO[C@@H]1O[C@@H]2COC(c3ccccc3)O[C@@H]2[C@@H](OC)[C@@H]1O (some centres not stated),1.6% (inactive),-0.6% (inactive),2.5% (inactive)
COc1ccc(C2C(C#N)=C(N)Oc3cc(C)[nH]c(=O)c32)c(OC)c1OC (configuration not stated),1.9% (inactive),0.1% (inactive),0.8% (inactive)
